Pf growth 48h = inhibits P. falciparum growth in the first generation, 48 h; P. falciparum luciferase growth in erythrocytes, 48 h; Potency, µM (series often up to 28.7 µM), for the others: top-dose activity change, negative = inhibition, usual class: inhibitors; hit rate 5.9% among 310,000; AID 504832; also: potency is read from the fitted curve at half-maximal effect
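Erythrocytes infected with P. falciparum carrying an integrated firefly luciferase reporter (2% hematocrit, 0.1% parasitemia final) were exposed to compounds in RPMI 1640 with 0.5% Albumax at 37 C, 5% CO2. Growth inhibition was scored as reduced luminescence.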
Pf growth 96h = inhibits malaria parasite growth, 96 h; AID 504834; P. falciparum luciferase reporter growth, 96 h; Potency, µM (series often up to 28.7 µM), without a hit: at the highest dose activity change, negative = inhibition, hits mostly inhibitors; hit rate 6.9% among 320,000; also: potency is read from the fitted curve at half-maximal effect
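Readout is luminescence from an integrated firefly luciferase in P. falciparum. Red cells, 2% hematocrit and 0.05% parasitemia final, were cultured with compound through two parasite generations (96 hours) at 37 C, 5% CO2.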
FBPA Giardia inh = Giardia lamblia aldolase inhibition | purified Giardia FBPA | Potency, µM (highest dose often 59.6 µM), for inactives: top-dose activity, negative = inhibition, actives largely listed as inhibitors | hit rate 0.71% among 290,000 | AID 2451; also: potency is read from the fitted curve at half-maximal effect; nearly all actives have a fitted effect of over 55% in size
Target sequence (A8B2U2 whole entry, looked up): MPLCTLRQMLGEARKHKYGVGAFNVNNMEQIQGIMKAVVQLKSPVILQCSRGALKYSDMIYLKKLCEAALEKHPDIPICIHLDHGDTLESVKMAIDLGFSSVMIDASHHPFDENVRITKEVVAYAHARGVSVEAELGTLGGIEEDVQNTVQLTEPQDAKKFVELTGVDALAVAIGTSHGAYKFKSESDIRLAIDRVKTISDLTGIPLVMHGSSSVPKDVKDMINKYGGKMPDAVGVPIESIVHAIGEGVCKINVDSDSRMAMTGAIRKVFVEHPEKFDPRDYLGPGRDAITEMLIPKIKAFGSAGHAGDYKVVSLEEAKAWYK
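40 nM FBPA preincubated 10 min at RT with compound (up to 57.5 uM final), then substrate plus GAPDH/TPI/NAD/arsenate coupling and diaphorase/resazurin added. Fluorescence read after 20 min at RT, 525/598 nm.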
HCMV inh = inhibitors of human cytomegalovirus; HFF cells, HCMV-luciferase reporter, 72 h; active compounds read low; activity change, negative = inhibition, % at 57.5 µM; hit rate 4.5% among 410,000; AID 1259415; in the data active = activity change below about -60%; inconclusive = no clear call, values can overlap the other calls; inactive = above about -39%
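Human foreskin fibroblasts infected with luciferase-reporter HCMV at MOI 1 PFU/cell, compounds at two doses. Luciferase measured 72 h post infection; normalized to buffer-only basal and Salinomycin (10uM) controls.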
Sm TGR inh = S. mansoni TGR enzyme inhibition | Q962Y6 | purified TGR, DTNB reduction, TNB absorbance 405 nm | Potency, µM (highest dose often 114 µM), for the others: at the top dose activity change, negative = inhibition, most hits filed as inhibitors | hit rate 3% among 360,000 | AID 485364; also: potency is read from the fitted curve at half-maximal effect; nearly all actives have a fitted effect of over 60% in size
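TGR 20 nM + NADPH 100 uM (dispensed conc.), cpd preinc 15 min RT; start with NADPH (500 uM addition) then DTNB (15 mM addition). Kinetic TNB absorbance, 405 nm filter. Four-parameter Hill fit across titration.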
* hit, by the source's call; ? = inconclusive; . = not tested or not shown; [ ] = another dose, or the depositor's remark. In the library only some 14% were active in any assay of this set; here they are far more common. Unless noted, calls follow the shape of the dose curve; as a rule, active = well fitted curve in the direction sought with a large enough effect; inconclusive = small, poorly fitted or top-dose-only effect, or another doubt; inactive = no such curve, though single readings can be large; an effect the other way counts as inactive or inconclusive. % is scaled to controls: 0 for no effect and ±100 for the full control effect.

SMILES	Pf growth 48h	Pf growth 96h	FBPA Giardia inh	HCMV inh	Sm TGR inh
OC[C@@H]1CN(Cc2ccc(-c3ccccc3)cc2)C[C@H](n2cnc3c(NCc4ccncc4)ncnc32)O1	.	.	.	-91.4*	.
C/C(=N\NC(=O)c1ccc(O)cc1)c1ccc2c(c1)Nc1ccccc1S2	?	?	-9.4%	-29.4	-5.0%
Cc1c(OC(C)C(=O)NCc2ccncc2)ccc2c3c(c(=O)oc12)CCCC3 (centres undefined)	?	9.28µM*	.	?	2.5%
CCCNC(=O)C(Cc1ccccc1F)NC(=O)c1ccc(C#N)cc1 (centres undefined)	-8.7%	40.6%	.	14.2	2.1%
O=C1C=C(c2cccc(Cl)c2)C[C@@H](c2ccc3c(c2)OCO3)C1	?	?	.	-17.1	5.8%
CC(Sc1ccc(S(=O)(=O)N(C)C)cn1)C(=O)NC1CCCC1 (centres undefined)	26.4%	7.1%	.	-24.0	4.9%
Cc1cccc(N2C(=O)CC(N3CCOCC3)C2=O)c1 (centres undefined)	4.4%	-21.6%	2.4%	6.0	50.1µM*
Cc1sc2c(c1C)C(O)=C(C(=O)Nc1ccccc1)S(=O)(=O)N2C	-9.3%	?	-3.1%	47.9	3.55µM*
CC1(c2ccncc2)Nc2ccccc2-c2nc3ccccc3n21 (centres undefined)	3.29µM*	2.62µM*	-13.3%	22.4	-16.5%
CC(=O)NC(CCCN1C(=O)c2ccccc2C1=O)c1nnn(C)n1 (centres undefined)	14.4%	-22.7%	2.7%	76.1	-18.8%
CCOC(=O)[C@H]1[C@H]2COc3ccc(OC)cc3[C@@H]2N2C(=O)CN(Cc3ccc(Cl)cc3)C(=O)[C@@]12C	14.7µM*	?	.	3.6	4.6%
COc1ccc(C2=NOC(C(=O)Nc3cc(Br)ccc3O)C2)cc1OC (centres undefined)	14.7µM*	1.8%	-2.1%	-1.7	-0.9%
CSc1ccc(CNc2cccc3ccccc23)cc1	.	-54.3%	-9.0%	-63.7*	2.5%
COC(=O)C1=C(c2ccc(-c3ccccc3)c(F)c2)C[C@@H]2CC[C@H]1N2C(=O)N1CCC(O)CC1	?	?	.	?	-9.2%
CSCc1c(C(=O)NCCc2ccccn2)oc2ccccc12	?	?	-4.8%	-27.3	-6.9%
COc1ccc(NC(=O)CC2Sc3ncnn3C2=O)cc1 (centres undefined)	21.5%	?	?	11.4	0.631µM*
Oc1ccc(Cl)cc1-c1cc(-c2cccc(Br)c2)n[nH]1	2.94µM*	.	5.3%	-93.2*	-2.3%
CCCOc1ccc(C2c3c(oc4ccccc4c3=O)C(=O)N2c2nc(C)c(C(=O)OCC)s2)cc1 (centres undefined)	.	.	.	10.5	6.6%
COCCCNC(=O)C1CCCN(c2ncnc3onc(C)c23)C1 (centres undefined)	.	.	.	-8.2	-0.3%
OCCNc1nc(NCc2ccccc2)c2ccccc2n1	?	11.7µM*	-28.2%	?	-0.2%
C#CCNC(=O)C1=C[C@@H](C2CC2)C[C@@H](OCc2ccc(CO)cc2)O1	-20.3%	0.7%	7.4%	1.3	-9.3%
Cc1ccc(C)c2[nH]c(=O)c(CCNC(=O)c3ccc(S(=O)(=O)N4CCCC4)cc3)cc12	11.7µM*	?	14.9%	-14.5	0.9%
Cc1cc(SCC(=O)Nc2c(C)n(C)n(-c3ccccc3)c2=O)nc2ccccc12	1.7%	?	.	-15.2	?
CC(OC(=O)C1CCCCC1)C(=O)Nc1ccc(S(N)(=O)=O)cc1 (centres undefined)	16.5%	15.1%	.	0.0	-19.5%
CCOC(=O)N1CCc2c(sc3c2c(=O)n(Cc2ccccc2)c(=O)n3CC(=O)Nc2c(C)cccc2C)C1	.	.	.	-31.7	-9.0%
SMILES	Pf growth 48h	Pf growth 96h	FBPA Giardia inh	HCMV inh	Sm TGR inh
CCOC(=O)/C(=C/c1c(C)n(C)c2ccc([N+](=O)[O-])cc12)C(C)=O	32.5%	1.2%	-26.0%	-85.4*	-12.5%
O=C(Nc1nc(-c2ccc(Br)cc2)ns1)c1ccccc1F	.	.	.	6.5	1.4%
COc1ccc(NC(=O)c2c(C)oc3ccc(O)c(CN4CCN(Cc5ccccc5)CC4)c23)cc1Cl	.	.	.	-13.8	-13.7%
CCCC(=O)Nc1ccc(Cl)c(NC(=O)c2cccc(OC)c2)c1	-21.1%	-3.5%	-1.6%	-78.9*	8.91µM*
CCCCn1c(SCC(=O)Nc2ccc(OC)cc2)nc2ccc(N3CCOCC3)cc2c1=O	?	?	?	45.3	28.2µM*
Cc1ccc(-c2ccc(CCC(=O)O)n2-c2cccc(O)c2)cc1	131.2%	.	12.8%	36.0	14.1µM*
Cc1ccc(C(=O)Nc2nc(-c3ccccn3)cs2)s1	0.415µM*	?	.	-99.6*	-1.0%
CCC(C)NC(=O)CC1Oc2ccc(Cl)cc2NC1=O (centres undefined)	.	10.4µM*	-2.9%	7.4	-13.1%
O=C1NC(=S)N(C2CC2)C(=O)/C1=C/c1ccc2c(c1)CCN2CCCCl	17.5%	30.8%	?	35.0	?
CC1=NN(C(=O)c2ccccc2)C(O)(c2ccc(Br)cc2)C1 (centres undefined)	?	3.7µM*	4.1%	8.0	4.0%
COC(=O)c1cc(S(=O)(=O)n2nc(C)cc2C)c(Cl)cc1Cl	14.2%	-7.5%	0.8%	.	-0.7%
Nn1c(SCC(=O)Nc2ccc(F)c(F)c2)nnc1C1CCCCC1	-28.1%	11.7µM*	-1.1%	-2.2	6.5%
CCN1CCc2nc3ccccc3c(C(=O)Nc3ccc(F)cc3)c2C1	2.08µM*	?	0.1%	6.5	1.9%
COc1ccc(C(C)=O)cc1Cn1c(C)c(C(=O)NCCC#N)sc1=O	.	.	.	1.7	.
C/C(=N\NC(=S)NC1CCCCC1)c1cccc(Br)c1	1.04µM*	0.465µM*	9.1%	88.3	8.2%
O=C(N/N=C/c1ccc(O)cc1)c1ccc(NC(=O)c2ccccc2Br)cc1	22.7%	?	2.7%	-7.1	8.6%
CCN(CC)CCNc1ncnc2c1sc1nc(N3CCOCC3)c3c(c12)CC(C)(C)SC3	?	5.22µM*	-5.1%	-36.9	-6.1%
COc1ccc(C2=NN(C(N)=S)C(c3ccco3)C2)cc1 (centres undefined)	32.8%	-28.1%	-14.4%	-8.2	8.91µM*
CCN1C(=O)/C(=C/c2ccc3c(c2)CCN3CCCCl)C(=O)NC1=S	-0.7%	0.0%	-16.9%	-32.9	8.91µM*
O=C(/C=C/c1ccccc1)N(c1ccccn1)C1CCCCC1	-14.4%	-19.8%	-6.7%	4.9	4.9%

Screens (PubChem BioAssay)
